Data taken from PubChem BioAssay AID434936 (National Center for Advancing Translational Sciences (NCATS), 2010).
“And” between values parts separate entries of the source, which are not always exact repeats. Identical values can stand only once. Inconclusive results are not listed. The source made the active and inactive calls. Calls come from the whole dose curve; as a rule, active = well fitted curve in either direction with a large enough effect; inconclusive = small, poorly fitted or top-dose-only effect; inactive = flat fitted curve, though single readings scatter.

The compounds below were run against Neuropeptide S receptor (Homo sapiens) (UniProt Q6W5P4) (assay: Confirmation Concentration-Response Assay for Antagonists of the Neuropeptide S Receptor: Robust Characterization of cAMP Signal Transduction). Settings: CHO-NPSR cells, NPS-stimulated cAMP TR-FRET; series mostly up to 50.7 µM.
Neuropeptide S receptor (Homo sapiens), sequence (Q6W5P4 whole entry, looked up): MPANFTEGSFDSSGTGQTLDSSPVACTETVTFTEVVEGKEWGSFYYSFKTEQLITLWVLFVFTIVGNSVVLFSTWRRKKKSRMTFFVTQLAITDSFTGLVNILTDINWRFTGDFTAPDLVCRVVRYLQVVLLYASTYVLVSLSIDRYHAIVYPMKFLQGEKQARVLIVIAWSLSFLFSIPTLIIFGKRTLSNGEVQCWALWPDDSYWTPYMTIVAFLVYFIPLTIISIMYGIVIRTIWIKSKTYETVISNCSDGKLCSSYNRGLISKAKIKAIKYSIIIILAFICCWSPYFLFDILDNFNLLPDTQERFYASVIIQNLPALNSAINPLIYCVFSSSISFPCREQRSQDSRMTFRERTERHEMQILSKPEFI
Description: NIH Chemical Genomics Center [NCGC] NIH Molecular Libraries Probe Production centers Network [MLPCN] MLPCN Grant: X01-DA026210-01 Assay Submitter (PI): Heilig, Markus Alexander NCGC Assay Overview: Neuropeptide S receptor (NPSR), previously known as GPR154, is a recently de-orphanized G protein coupled receptor. Its endogenous ligand is the 20 amino acids peptide Neuropeptide S (NPS). […] NPS and its receptor are found in various tissues. Specifically they are highly expressed in brain areas that have been implicated in modulation of arousal, stress and anxiety. Central administration of NPS in mice produces an unusual profile of activity by inducing wakefulness and arousal, while at the same time suppressing anxiety. Therefore, NPSR may represent a novel drug target for the treatment of sleep and anxiety disorders. To identify NPSR antagonists, we developed a cell-based cAMP assay. NPS can stimulate the production of cAMP in Chinese hamster ovary cells stably expressing NPS receptor. This change in intracellular cAMP level can be detected by a homogeneous LANCE cAMP assay based on the TR-FRET (time resolved fluorescence resonance energy transfer) between a europium-labeled cAMP tracer complex and a cAMP-specific antibody labeled with Alexa Fluor 647. The europium-labeled cAMP tracer complex is formed by the tight interaction between Biotin-cAMP (b-cAMP) and streptavidin labeled with Europium-W8044 chelate (Eu-SA). Light pulse at 320 nm excites the europium of the cAMP tracer and the energy emitted is transferred to the Alexa molecule bound to the cAMP antibody, generating a TR-FRET signal at 665 nm. Residual energy from the europium will produce a light at 620 nm. The native unlabeled cAMP from cell lysates competes with the europium-cAMP tracer for antibody binding and reversely reduces the emission signal of Alexa by interrupting FRET between the two labeled molecules. Both emission signals from the FRET donor (620 nm) and the acceptor (665 nm) can be detected by a plate reader in the TRF mode. Expression of result in fluorescence ratio (665 nm/620 nm) helps to normalize differences due to cell density and reagent dispensing. This assay was successfully optimized to a 1536-well plate format. Select compounds from the primary screen (AID 1461) were chosen for confirmation based on potency, efficacy, SAR, and activity across other assays in PubChem and at NCGC. Other compounds are analogs of active compounds from the primary screen. This particular assay uses a high density of sampling across concentration-response space to establish more confidence estimates of potency.
NCGC Assay Protocol Summary: A Chinese hamster ovary (CHO) cell line stably expressing the NPS receptor (CHO-NPSR) was obtained from Dr. Heilig lab at NIAAA and maintained in F-12 Kaighn's media (Invitrogen, Carlsbad, CA, 21127) supplemented with 10 % FBS, 100 units/ml penicillin, 100 ug/ml streptomycin and 250 ug/ml geneticin at 37C, 5% CO2 in a humidified atmosphere. Before the assay, aliquots of cells were frozen and stored at -135C. The assay was performed in 1536-well format. Data are reported for both the ratio of the two emission wavelengths, and also for the component 'donor' channel, Em2=620. […] IC50 values were determined from concentration-response data modeled with the standard Hill equation. NPS 1536-well assay protocol: (1) Fresh or frozen CHO-NPSR cells were suspended in F-12 Kaighn's media supplemented with 10 % FBS, 100 units/ml penicillin and 100 ug/ml streptomycin. Cells were plated at 4 ul/well (1200 cells) to white, tissue culture treated 1536-well plates, and then cultured at 37C, 5 % CO2 for 16 to 30 hours. (2) Add 23 nl/well of compound in DMSO solution. The final titration for each compound was between 0.6 nM and 46 uM. […]

SMILES | Potency
S=P(c1ccccc1)(c1ccccc1)c1nc(CCCc2ccccc2)n2ccccc12 | inactive
COc1cccc(C2c3c(ncn(-c4cccc(C)c4)c3=N)Oc3ccc4ccccc4c32)c1 (stereo not given) | 9.72 µM (active)
COc1cccc(C2c3c(ncn(-c4cccnc4)c3=N)Oc3ccc4ccccc4c32)c1 (stereo not given) | 8.67 µM (active)
Fc1ccc(-c2c(P(=S)(c3ccccc3)c3ccccc3)n3ccccc3[n+]2C/C=C/c2ccccc2)cc1 | 0.471 µM (active)
COc1ccc(C2c3c(ncn(Cc4ccccc4)c3=N)Oc3ccc4ccccc4c32)cc1OC (stereo not given) | 13.7 µM (active)
COc1cccc(C2c3c(ncn(-c4ccccc4-c4ccccc4)c3=N)Oc3ccc4ccccc4c32)c1 (stereo not given) | 15.4 µM (active)
COc1cccc(C2c3c(ncn(-c4ccc(-c5ccccc5)cc4)c3=N)Oc3ccc4ccccc4c32)c1 (stereo not given) | inactive
COc1cccc(C2c3c(ncn(CCN4CCOCC4)c3=N)Oc3ccc4ccccc4c32)c1 (stereo not given) | 12.2 µM (active)
COc1cccc(C2c3c(ncn(-c4ccncc4)c3=N)Oc3ccc4ccccc4c32)c1 (stereo not given) | 13.7 µM (active)
O=C(c1ccccc1)N(C(=O)c1ccccc1)c1ncnc2c1C(c1ccccc1)c1c(ccc3ccccc13)O2 (stereo not given) | 1.54 µM (active)
O=C(NCc1ccccc1)Nc1ncnc2c1C(c1ccccc1)c1c(ccc3ccccc13)O2 (stereo not given) | 30.7 µM (active)
COc1cccc(C2c3c(ncn(-c4ccccc4)c3=N)Oc3ccc4ccccc4c32)c1 (stereo not given) | 8.67 µM (active) and 1.54 µM (active)
Nc1ncnc2c1C(c1ccccc1)c1c(ccc3ccccc13)O2 (stereo not given) | 6.88 µM (active)
COc1cccc(C2c3c(ncn(-c4ccc(C#N)cc4)c3=N)Oc3ccc4ccccc4c32)c1 (stereo not given) | 12.2 µM (active)
CCC(C)(CCN1CCOCC1)N(Cc1cc2ccccc2n(C)c1=O)C(=O)C1CCCCC1 (stereo not given) | 0.0546 µM (active)
COc1ccc(C2C3=C(N=CN(CCN4CCOCC4)C3N)Oc3ccccc32)cc1OC (stereo not given) | inactive
CCOC(=O)CC(=O)Nc1ncnc2c1C(c1ccccc1)c1c(ccc3ccccc13)O2 (stereo not given) | 3.07 µM (active)
COc1ccc2c(c1)Oc1ncn(CCN3CCOCC3)c(=N)c1C2c1ccc(OC)c(OC)c1 (stereo not given) | 13.7 µM (active)
O=C(CCc1ccccc1)Nc1ncnc2c1C(c1ccccc1)c1c(ccc3ccccc13)O2 (stereo not given) | 4.34 µM (active)
CCOc1ccc(C2c3c(ncn(-c4ccccc4)c3=N)Oc3ccc4ccccc4c32)cc1OCC (stereo not given) | 3.45 µM (active)

SMILES | Potency
CCOC(=O)CCCC(=O)Nc1ncnc2c1C(c1ccccc1)c1c(ccc3ccccc13)O2 (stereo not given) | 2.44 µM (active)
COc1cccc(C2c3c(ncn(-c4cccc(Br)c4)c3=N)Oc3ccc4ccccc4c32)c1 (stereo not given) | 12.2 µM (active)
CC(C)(C)OC(=O)Nc1ncnc2c1C(c1ccccc1)c1c(ccc3ccccc13)O2 (stereo not given) | 10.9 µM (active)
COc1cccc(C2c3c(ncn(-c4ccccn4)c3=N)Oc3ccc4ccccc4c32)c1 (stereo not given) | 17.3 µM (active)
COc1ccc(C2c3c(n(CCCc4ccccc4)cnc3=N)Oc3ccc4ccccc4c32)cc1OC (stereo not given) | 24.4 µM (active)
COc1cccc(C2c3c(ncn(-c4ccc(NC(C)=O)cc4)c3=N)Oc3ccc4ccccc4c32)c1 (stereo not given) | 12.2 µM (active)
COc1ccc(C2c3ccc4ccccc4c3Oc3ncn(CCN4CCOCC4)c(=N)c32)cc1OC (stereo not given) | 30.7 µM (active)
COc1cccc(C2c3c(ncn(-c4ccc(C(C)(C)C)cc4)c3=N)Oc3ccc4ccccc4c32)c1 (stereo not given) | 12.2 µM (active)
COc1cccc(C2c3c(ncn(Cc4cccs4)c3=N)Oc3ccc4ccccc4c32)c1 (stereo not given) | 12.2 µM (active)
COc1cccc(C2c3c(ncn(CCCN4CCOCC4)c3=N)Oc3ccc4ccccc4c32)c1 (stereo not given) | 4.87 µM (active)
N#CC1=C(NC=NCc2ccccc2)Oc2ccc3ccccc3c2C1c1ccccc1 (stereo not given) | 1.37 µM (active)
COc1ccc(C2c3c(ncn(CCCc4ccccc4)c3=N)Oc3ccc4ccccc4c32)cc1OC (stereo not given) | 27.4 µM (active)
N=c1c2c(ncn1-c1ccccc1)Oc1ccc3ccccc3c1C2c1ccc2c(c1)OCCO2 (stereo not given) | 2.18 µM (active)
Cc1c(C(O)(c2ccccc2)c2ccccc2)[n+]2ccccc2n1C | inactive
COc1cccc(C2c3c(ncn(-c4ccc(C)cc4)c3=N)Oc3ccc4ccccc4c32)c1 (stereo not given) | 8.67 µM (active)
Cc1nc2ccccn2c1P(=O)(c1ccccc1)c1ccccc1 | inactive
COc1ccc(C2c3c(nc(CCc4ccccc4)[nH]c3=O)Oc3ccc4ccccc4c32)cc1OC (stereo not given) | inactive
COc1cccc(C2c3c(ncn(-c4cccc(OC)c4)c3=N)Oc3ccc4ccccc4c32)c1 (stereo not given) | 6.88 µM (active)
COc1cccc(C2c3c(ncn(-c4ccc(Br)cc4)c3=N)Oc3ccc4ccccc4c32)c1 (stereo not given) | 12.2 µM (active)
COc1cccc(C2c3c(ncn(-c4ccccc4OC)c3=N)Oc3ccc4ccccc4c32)c1 (stereo not given) | 4.34 µM (active)
